According to PubChem BioAssay (NCATS):
“And” between values parts separate entries of the source, which are not always exact repeats. Equal entries are not always repeated. Records with an inconclusive call do not appear. The source made the active and inactive calls. The call rests on the fitted dose curve; in most records, active means well fitted curve in the direction sought with a large enough effect; inconclusive means small, poorly fitted or top-dose-only effect, or another doubt; inactive means no such curve, though single readings can be large or run the other way.

Molecular target: Hexokinase-4 (Homo sapiens) + Glucokinase regulatory protein (Homo sapiens) (UniProt P35557+Q14397)
Sequence (P35557 whole entry, looked up): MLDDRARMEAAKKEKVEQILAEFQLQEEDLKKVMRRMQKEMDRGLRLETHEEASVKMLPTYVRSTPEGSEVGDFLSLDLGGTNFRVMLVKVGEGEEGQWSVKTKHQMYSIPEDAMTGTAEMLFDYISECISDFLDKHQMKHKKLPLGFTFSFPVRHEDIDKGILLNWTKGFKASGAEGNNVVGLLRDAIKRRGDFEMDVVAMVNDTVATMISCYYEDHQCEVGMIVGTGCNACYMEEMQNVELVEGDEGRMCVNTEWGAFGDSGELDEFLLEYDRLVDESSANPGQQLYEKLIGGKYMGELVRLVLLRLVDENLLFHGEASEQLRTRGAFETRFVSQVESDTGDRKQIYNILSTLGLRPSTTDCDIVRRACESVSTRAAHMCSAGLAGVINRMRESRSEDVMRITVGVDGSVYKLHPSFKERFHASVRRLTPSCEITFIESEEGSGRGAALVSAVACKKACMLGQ
Sequence (Q14397 whole entry, looked up): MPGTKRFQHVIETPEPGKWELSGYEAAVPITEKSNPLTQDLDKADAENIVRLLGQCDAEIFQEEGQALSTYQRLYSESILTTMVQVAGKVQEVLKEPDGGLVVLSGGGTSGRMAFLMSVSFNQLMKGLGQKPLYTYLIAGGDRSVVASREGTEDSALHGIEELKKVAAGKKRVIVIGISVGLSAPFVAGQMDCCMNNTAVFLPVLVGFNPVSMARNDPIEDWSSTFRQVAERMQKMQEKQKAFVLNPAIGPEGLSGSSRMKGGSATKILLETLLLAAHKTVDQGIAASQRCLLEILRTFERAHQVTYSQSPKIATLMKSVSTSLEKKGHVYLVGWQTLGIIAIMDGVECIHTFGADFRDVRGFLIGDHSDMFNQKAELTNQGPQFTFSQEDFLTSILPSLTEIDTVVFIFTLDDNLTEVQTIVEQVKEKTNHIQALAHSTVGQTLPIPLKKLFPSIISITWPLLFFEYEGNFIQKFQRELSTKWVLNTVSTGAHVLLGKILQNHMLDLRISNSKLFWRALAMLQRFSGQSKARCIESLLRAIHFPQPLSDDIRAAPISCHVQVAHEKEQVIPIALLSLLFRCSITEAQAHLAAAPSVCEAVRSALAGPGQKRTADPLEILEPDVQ
Experiment: qHTS assay for inhibitors of recombinant human GCK-GKRP interaction: HTRF assay (AID 743207);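 further: 0% = DMSO with GCK present and -100% = DMSO wells lacking GCK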
Conditions: recombinant GCK-GKRP HTRF binding, 60 min; series mostly up to 57.5 µM; activity change, negative = inhibition: at the top concentration
Outline: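 Steps: dispense GCK–GKRP complex (5 nM each, GST- and FLAG-tagged) with 2 uM S6P; pin in compounds; add XL665/Eu-cryptate-labelled antibodies; incubate 60 min at room temperature; read time-resolved FRET at 665 and 615 nm.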

| Structure (SMILES) | activity change, negative = inhibition |
| --- | --- |
| CCN(CCCl)Cc1ccccc1Br | -13.9% (inactive) |
| COc1ccc2c(c1)C13CCCCC1C(C2)N(C)CC3 (stereo not drawn) | 1.96% (inactive) |
| CC(C)[C@@]1(NC(=O)[C@@H]2C[C@@H]3c4cccc5[nH]cc(c45)C[C@H]3N(C)C2)O[C@@]2(O)[C@@H]3CCCN3C(=O)[C@H](Cc3ccccc3)N2C1=O | -23.5% (inactive) |
| Cc1sc2ccccc2c1CC1=NCCN1 | 8.57% (inactive) |
| CCCC[N+]1(C)C2CC(OC(=O)[C@H](CO)c3ccccc3)CC1C1OC12 (stereo partly drawn) | -3.92% (inactive) |
| CC(C)CC(NP(=O)(O)O[C@@H]1O[C@@H](C)[C@H](O)[C@@H](O)[C@H]1O)C(=O)NC(Cc1c[nH]c2ccccc12)C(=O)O (stereo partly drawn) | 1.34% [at 57.5 µM, with sorbitol-6-phosphate] (inactive) |
| C[C@H](N)Cc1cccc(C(F)(F)F)c1 | -1% (inactive) |
| Oc1ccc2c3c1O[C@H]1c4[nH]c5ccccc5c4C[C@@]4(O)C(C2)N(CC2CC2)CCC314 (stereo partly drawn) | -4.49% (inactive) |
| C[C@H](N)CN1CCc2ccc(Br)cc21 | 2.03% (inactive) |
| CN1CC[C@@]2(C)c3cc(O)ccc3N(C)C12 (stereo partly drawn) | 0.0281% (inactive) |
| CCCN1CCC[C@@H](c2cccc(O)c2)C1 | -3.47% (inactive) |
| CO[C@H]1CC=C2CCN3CCC4=C(CC(=O)OC4)[C@]23C1 | -1.43% (inactive) |
| CCCN1CCc2cccc3c2[C@H]1Cc1ccc(O)c(O)c1-3 | 16.5% (inactive) |

Test system: not listed separately
Experiment: qHTS Assay for Identifying Gametocytocidal Compounds (AID 743244); further: potency means the concentration at half of the fitted maximal effect;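 on max response: on the % scale 0 is the no-effect control and ±100 the full control effect; actives lower the fluorescent signal which means gametocytes are killed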
Conditions: P. falciparum 3D7 stage III-V gametocytes, alamarBlue, 72 h; max response: active compounds read low
Outline: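 Viability read-out was resazurin reduction (alamarBlue, 24 h) measured at Ex 525/Em 598 nm. Beforehand, late-stage (III-V) 3D7 P. falciparum gametocytes at 20,000 cells/well were incubated with compound 72 h at 37C under 5% CO2.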

| Structure (SMILES) | max response | Potency |
| --- | --- | --- |
| CN[C@H]1C[C@@H](N)[C@H](O)[C@@H](O[C@@H]2O[C@H](CO)[C@H](O)[C@@H]3OC4(O[C@H]23)O[C@H](C(N)CO)[C@H](O)[C@H](O)[C@H]4O)[C@@H]1O (stereo partly drawn) | -0.708% (inactive) and -7.43% (inactive) | – |
| C[C@H]1CC[C@]2(NC1)O[C@H]1C[C@H]3[C@@H]4CC[C@H]5C[C@@H](O)CC[C@]5(C)[C@H]4CC[C@]3(C)[C@H]1[C@@H]2C | 2.92% (inactive) | – |
| O=C(OCCN1CCCCC1)C(O)(c1ccccc1)c1ccccc1 | 6.84% (inactive) | – |
| CN(C)[C@H](Cc1ccccc1)c1ccccc1 | -4.16% (inactive) | – |
| CN(C)[C@@H]1C(=O)C(C(N)=O)=C(O)[C@@]2(O)C(=O)C3=C(O)c4c(O)ccc(Cl)c4[C@@](C)(O)[C@H]3C[C@@H]12 | 3.58% (inactive) | – |
| C=CC[C@]1(O)CC[C@H]2[C@@H]3CCC4=CCCC[C@@H]4[C@H]3CC[C@@]21C | 15.3% (inactive) | – |
| CCNCC(O)c1cccc(O)c1 (stereo not drawn) | -3.84% (inactive) | – |
| COC([CH2][Hg])CNC(=O)c1ccccc1OCC(=O)O (stereo not drawn) | 2.8% (inactive) | – |
| COc1ccc2c(c1)C13CCCCC1C(C2)N(C)CC3 (stereo not drawn) | 9.94% (inactive) | – |
| CN1C2CCC1CC(OC(c1ccccc1)c1ccc(Cl)cc1)C2 (stereo not drawn) | – | 17.8 µM (active) |
| CC(C)[C@@]1(NC(=O)[C@@H]2C[C@@H]3c4cccc5[nH]cc(c45)C[C@H]3N(C)C2)O[C@@]2(O)[C@@H]3CCCN3C(=O)[C@H](Cc3ccccc3)N2C1=O | – | 5.01 µM (active) |
| Cc1sc2ccccc2c1CC1=NCCN1 | 25.3% (inactive) | – |
| CCC/C=C/C=C/C(=O)O[C@H]1/C(=C/C(=O)OC)C[C@H]2C[C@H]([C@@H](C)O)OC(=O)C[C@H](O)C[C@@H]3C[C@H](OC(C)=O)C(C)(C)[C@](O)(C[C@@H]4C/C(=C/C(=O)OC)C[C@H](/C=C/C(C)(C)[C@]1(O)O2)O4)O3 | -10.9% (inactive) | – |
| OC[C@@H](O)[C@H]1O[C@@H]2O[C@H](C(Cl)(Cl)Cl)O[C@@H]2[C@H]1O | 13.7% (inactive) | – |
| O=C1OC2(c3cc(Br)c(O)cc3Oc3c2cc(Br)c(O)[c]3[Hg])c2ccccc21 (stereo not drawn) | -1.46% (inactive) | – |
| COc1ccc(OC)c([C@@H](O)[C@H](C)N)c1 | 0.514% (inactive) | – |
| Cc1ccccc1-n1c(C)nc2ccccc2c1=O | 5.64% (inactive) and -12.4% (inactive) | – |
| CC(C)CCC(=O)O[C@H]1CC[C@H]2[C@@H]3CCC4=CC(=O)CC[C@]4(C)[C@H]3CC[C@]12C | 13.7% (inactive) | – |

| Structure (SMILES) | max response | Potency |
| --- | --- | --- |
| C[C@H](N)Cc1cccc(C(F)(F)F)c1 | 11.9% (inactive) | – |
| CN1CCCC(=C(c2cccs2)c2cccs2)C1 | -3.64% (inactive) | – |
| O=c1ccc2cc(O[C@@H]3O[C@H](CO)[C@@H](O)[C@H](O)[C@H]3O)c(O)cc2o1 | 0.481% (inactive) | – |
| O=C1C=C2C=C[C@@H]3C[C@@]2(O1)[C@H]1CCCCN31 | – | 7.08 µM (active) |
| CC(=O)OO | -9.86% (inactive) | – |
| CCC1(c2ccccc2)C(=O)NC(=O)N(C(=O)c2ccccc2)C1=O (stereo not drawn) | -4.65% (inactive) | – |
| CN1CC[C@@]2(C)c3cc(O)ccc3N(C)C12 (stereo partly drawn) | – | 3.16 µM (active) |
| CCCN1CCC[C@@H](c2cccc(O)c2)C1 | 21.7% (inactive) | – |
| CO[C@H]1CC=C2CCN3CCC4=C(CC(=O)OC4)[C@]23C1 | -3.4% (inactive) | – |
| Clc1ccc(C2(Cn3cncn3)OCCO2)c(Cl)c1 | -2.25% (inactive) | – |
| CN1[C@H]2CC[C@@H]1[C@@H](C(=O)O)[C@@H](OC(=O)c1ccccc1)C2 | 17.6% (inactive) and -3.85% (inactive) | – |
| Oc1ccc2c3c1O[C@H]1[C@@H](O)CC[C@@]4(O)[C@@H](C2)N(CC2CCC2)CC[C@]314 | 2.47% (inactive) | – |
| CCCN1CCc2cccc3c2[C@H]1Cc1ccc(O)c(O)c1-3 | – | 2.82 µM (active) |
| O=C1CN(O)C(c2ccccc2)=c2cc(Cl)ccc2=N1 | 0.268% (inactive) | – |
| CNC1(c2ccccc2Cl)CCCCC1=O (stereo not drawn) | 16% (inactive) and -7.76% (inactive) | – |
| C=CCC1(C(C)CCC)C(=O)N=C(S)NC1=O (stereo not drawn) | -3.05% (inactive) | – |
| CO[C@H]1[C@@H](O)C[C@H](O[C@H]2[C@@H](O)C[C@H](O[C@H]3[C@@H](O)C[C@H](O[C@H]4CC[C@@]5(C)[C@H](CC[C@@H]6[C@@H]5C[C@@H](O)[C@]5(C)[C@@H](C7=CC(=O)OC7)CC[C@]65O)C4)O[C@@H]3C)O[C@@H]2C)O[C@@H]1C | -9.7% (inactive) | – |
